Unmarked numbers belong to inactive results. Where a call stands in place of a potency, no number is given. Active and inactive are the calls of the source. Unless noted, calls come from the whole dose curve.

Experiment in one test: not given
The following applies: Ebola virus entry cell assay, ratio channel.
On to `CCN(CC)C(=S)SSC(=S)N(CC)CC`, for which the result was inactive.

On to `CN1CCC[C@@H]1CCO[C@](C)(c1ccccc1)c1ccc(Cl)cc1`, for which the AC50 is 3.16 µM (active). On the same count and under the same terms, in the case of `CCN(CCO)CCCC(C)Nc1ccnc2cc(Cl)ccc12` (stereo not drawn) it was 1.26 µM (active). Regarding `CN(C)c1cc(NC(=O)CNC(C)(C)C)c(O)c2c1C[C@@H]1C[C@H]3[C@H](N(C)C)C(=O)C(C(N)=O)=C(O)[C@@]3(O)C(=O)C1=C2O`, the result was inactive. Same read-out and setting: the entry for `c1cnc2cc3c(cc2n1)C1CNCC3C1` is “inactive”; for `CN(Cc1cnc2nc(N)nc(N)c2n1)c1ccc(C(=O)N[C@@H](CCC(=O)O)C(=O)O)cc1` it is “inactive”; for `CN1CCC[C@@H]1Cc1c[nH]c2ccc(CCS(=O)(=O)c3ccccc3)cc12` it is “inactive”. The same measure, in the same setting: in the case of `N[C@@H]1CONC1=O` it was “inactive”; in that of `CCCN(CCC)S(=O)(=O)c1ccc(C(=O)O)cc1`, “inactive”; in that of `Cc1onc(-c2ccccc2Cl)c1C(=O)N[C@@H]1C(=O)N2[C@@H]1SC(C)(C)[C@@H]2C(=O)O`, “inactive”. For the compound `C[C@@H](NCCCc1cccc(C(F)(F)F)c1)c1cccc2ccccc12`, the concentration at half-maximal activity (AC50) is 12.6 µM (active). On the same count and under the same terms, the figure for `OCCN1CCN(CCCN2c3ccccc3Sc3ccc(C(F)(F)F)cc32)CC1` is 8.91 µM (active). On to `O=C1CCc2cc(OCCCCc3nnnn3C3CCCCC3)ccc2N1`, for which the result was inactive.

In the case of `CC[C@@]1(c2ccccc2)NC(=O)N(C)C1=O`, the outcome was inactive. For `O=c1n(CCCN2CCN(c3cccc(Cl)c3)CC2)nc2ccccn12`, the outcome was inactive. `COc1ccc([C@@H]2Sc3ccccc3N(CCN(C)C)C(=O)[C@@H]2OC(C)=O)cc1`: the outcome was inactive. As to `C[C@]12CC[C@@H]3c4ccc(O)cc4C[C@@H](CCCCCCCCCS(=O)CCCC(F)(F)C(F)(F)F)[C@H]3[C@@H]1CC[C@@H]2O` (stereo partly drawn), the AC50 is 2 µM (active).

In the case of `CN1CCN(CCCN2c3ccccc3Sc3ccc(Cl)cc32)CC1`, the AC50 is 14.1 µM (active). `CS(=O)(=O)CCNCc1ccc(-c2ccc3ncnc(Nc4ccc(OCc5cccc(F)c5)c(Cl)c4)c3c2)o1`: the result was inactive. Turning to `CN(C)CCCN1c2ccccc2CCc2ccc(Cl)cc21`, the AC50 is 6.31 µM (active). For `NS(=O)(=O)Cc1noc2ccccc12`, the result was inactive. `CCC1=C[C@@H]2CN(C1)Cc1c([nH]c3ccccc13)[C@@](C(=O)OC)(c1cc3c(cc1OC)N(C)[C@H]1[C@@](O)(C(=O)OC)[C@H](OC(C)=O)[C@]4(CC)C=CCN5CC[C@]31[C@@H]54)C2`: the AC50 was 0.282 µM (active).

For `O=C(NCCN1CCOCC1)c1ccc(Cl)cc1`, the outcome was inactive.

`CCCCCOC(=O)Nc1nc(=O)n([C@@H]2O[C@H](C)[C@@H](O)[C@H]2O)cc1F`: the outcome was inactive. Same read-out and setting: the entry for `CCCN[C@H]1CCc2nc(N)sc2C1` is “inactive”.

Turning to `CC[C@]1(O)C[C@@H]2CN(CCc3c([nH]c4ccccc34)[C@@](C(=O)OC)(c3cc4c(cc3OC)N(C)[C@H]3[C@@](O)(C(=O)OC)[C@H](OC(C)=O)[C@]5(CC)C=CCN6CC[C@]43[C@@H]65)C2)C1`, the AC50 was 0.01 µM (active). In the case of `Nc1ccn([C@@H]2O[C@H](CO)[C@@H](O)C2(F)F)c(=O)n1`, the result was inactive. Turning to `OCCN(CCO)c1nc(N2CCCCC2)c2nc(N(CCO)CCO)nc(N3CCCCC3)c2n1`, the outcome was inactive.

Regarding `CC/C(=C(\c1ccccc1)c1ccc(OCCN(C)C)cc1)c1ccccc1`, the AC50 was 1.26 µM (active). `CN(C)CCc1c[nH]c2ccc(C[C@H]3COC(=O)N3)cc12`: the result was inactive. The same measure, in the same setting: in the case of `CN(C)CCOC(C)(c1ccccc1)c1ccccn1` (stereo not drawn) it was “inactive”; in that of `Nc1nc2c(ncn2COC(CO)CO)c(=O)[nH]1`, “inactive”. Consider `CC(=O)CCCCn1c(=O)c2c(ncn2C)n(C)c1=O`, for which the result was inactive. As for `CN(C)CCCN1c2ccccc2Sc2ccc(Cl)cc21`, the AC50 is 10 µM (active). For the compound `CC[C@@H](CO)NC(=O)[C@@H]1C=C2c3cccc4c3c(cn4C)C[C@H]2N(C)C1`, the result was inactive. Consider `CNCC[C@H](Oc1cccc2ccccc12)c1cccs1`, for which the AC50 is 10 µM (active).

As to `COC(=O)C1=C(C)NC(C)=C(C(=O)OCC(C)C)C1c1ccccc1[N+](=O)[O-]` (stereo not drawn), the outcome was inactive. The same measure, in the same setting: the entry for `Cc1ccnc2c1NC(=O)c1cccnc1N2C1CC1` is “inactive”; for `O=C1Nc2ccc(Cl)cc2[C@@](C#CC2CC2)(C(F)(F)F)O1` it is “inactive”.

A short description of a further test: Immunotoxin (HA22) sensitization/mitigation study. Vehicle arm (PBS) (AID 1159510; call rule not given here; note: potency is the fitted concentration of half-maximal effect). The following applies: cancer cells viability with PBS vehicle (HA22 study); series mostly up to 46.1 µM; viability (% of control): at the top concentration.
Consider `CCN(CCO)CCCC(C)Nc1ccnc2cc(Cl)ccc12` (stereo not drawn), for which the “viability (% of control)” value was 84.4%.

`CS(=O)(=O)CCNCc1ccc(-c2ccc3ncnc(Nc4ccc(OCc5cccc(F)c5)c(Cl)c4)c3c2)o1`: the Potency was 20.9 µM (active). In the case of `Nc1ccn([C@@H]2O[C@H](CO)[C@@H](O)C2(F)F)c(=O)n1`, the Potency is 0.0121 µM (active). Still for that read-out and setting: in the case of `O=C1Nc2ccc(Cl)cc2[C@@](C#CC2CC2)(C(F)(F)F)O1` it was 42.9 µM (active).

The record behind these values is PubChem BioAssay (NCATS).
